Activity calls are given as the source filed them.
Experiments:
[1] = tested on: Plasmodium falciparum Sir2 (PF13_0152, Sir2A); assay: Plasmodium falciparum Sir2A binding compounds – biochemical, small-molecule microarray, 635 nm fluorescence, primary screen (AID 1098); conditions: fluorescence 635 nm, higher = more signal;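 also: score merges spot fluorescence intensity with its signal-to-noise ratio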
[2] = probe aDKK1 binding to arrayed compounds – biochemical, biotinylated probe, 635/667 nm fluorescence, primary screen (AID 1099); conditions: small-molecule microarray, higher = more signal;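 also: score merges 667nm spot fluorescence with signal to noise across triplicate slides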
[3] = probe aCHRDL2 binding to arrayed compounds – biochemical, biotinylated probe, 635/667 nm fluorescence, primary screen (AID 1100); conditions: small-molecule microarray, higher = more signal
[4] = change in splice reporter luminescence, either direction, cell-based, HEK293, spliceosome inhibition project, primary screen (AID 1101); conditions: HEK293 splicing luciferase reporter, 24 h, higher = more signal, called active from +8 up or from −8 down;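 also: HEK293 cells carrying a splicing-competent luciferase reporter gene; test concentration not given here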
[5] = target: Fibroblast growth factor 10 (Homo sapiens) (UniProt O15520); assay: compounds binding fibroblast growth factor 10 – biochemical, small-molecule microarray, 635 nm fluorescence, primary screen (AID 1102); conditions: FGF10 binding, fluorescence 635 nm, higher = more signal
Chain of Fibroblast growth factor 10 (Homo sapiens) (O15520 whole entry, looked up): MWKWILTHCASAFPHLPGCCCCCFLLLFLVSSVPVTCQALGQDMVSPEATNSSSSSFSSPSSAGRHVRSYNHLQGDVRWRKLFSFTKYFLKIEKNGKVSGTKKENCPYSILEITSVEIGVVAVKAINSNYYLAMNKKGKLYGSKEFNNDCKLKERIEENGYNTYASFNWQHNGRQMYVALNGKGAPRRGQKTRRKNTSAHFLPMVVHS

[6] = tested on: glycogen synthase kinase-3 (GSK3A per assay name; protocol says GSK3B); assay: compounds binding glycogen synthase kinase-3 – biochemical, small-molecule microarray, 635 nm fluorescence, GSK3A, primary screen (AID 1103); conditions: fluorescence 635 nm, higher = more signal; also: the record names both GSK3A and GSK3B
[7] = target: Epidermal growth factor receptor (Homo sapiens) (UniProt P00533); assay: compounds binding epidermal growth factor receptor – biochemical, small-molecule microarray, 635 nm fluorescence, primary screen (AID 1104); conditions: EGFR binding, higher = more signal;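 also: score merges 667 nm emission intensity with spot signal to noise over triplicate slides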
Chain of Epidermal growth factor receptor (Homo sapiens) (P00533 whole entry, looked up): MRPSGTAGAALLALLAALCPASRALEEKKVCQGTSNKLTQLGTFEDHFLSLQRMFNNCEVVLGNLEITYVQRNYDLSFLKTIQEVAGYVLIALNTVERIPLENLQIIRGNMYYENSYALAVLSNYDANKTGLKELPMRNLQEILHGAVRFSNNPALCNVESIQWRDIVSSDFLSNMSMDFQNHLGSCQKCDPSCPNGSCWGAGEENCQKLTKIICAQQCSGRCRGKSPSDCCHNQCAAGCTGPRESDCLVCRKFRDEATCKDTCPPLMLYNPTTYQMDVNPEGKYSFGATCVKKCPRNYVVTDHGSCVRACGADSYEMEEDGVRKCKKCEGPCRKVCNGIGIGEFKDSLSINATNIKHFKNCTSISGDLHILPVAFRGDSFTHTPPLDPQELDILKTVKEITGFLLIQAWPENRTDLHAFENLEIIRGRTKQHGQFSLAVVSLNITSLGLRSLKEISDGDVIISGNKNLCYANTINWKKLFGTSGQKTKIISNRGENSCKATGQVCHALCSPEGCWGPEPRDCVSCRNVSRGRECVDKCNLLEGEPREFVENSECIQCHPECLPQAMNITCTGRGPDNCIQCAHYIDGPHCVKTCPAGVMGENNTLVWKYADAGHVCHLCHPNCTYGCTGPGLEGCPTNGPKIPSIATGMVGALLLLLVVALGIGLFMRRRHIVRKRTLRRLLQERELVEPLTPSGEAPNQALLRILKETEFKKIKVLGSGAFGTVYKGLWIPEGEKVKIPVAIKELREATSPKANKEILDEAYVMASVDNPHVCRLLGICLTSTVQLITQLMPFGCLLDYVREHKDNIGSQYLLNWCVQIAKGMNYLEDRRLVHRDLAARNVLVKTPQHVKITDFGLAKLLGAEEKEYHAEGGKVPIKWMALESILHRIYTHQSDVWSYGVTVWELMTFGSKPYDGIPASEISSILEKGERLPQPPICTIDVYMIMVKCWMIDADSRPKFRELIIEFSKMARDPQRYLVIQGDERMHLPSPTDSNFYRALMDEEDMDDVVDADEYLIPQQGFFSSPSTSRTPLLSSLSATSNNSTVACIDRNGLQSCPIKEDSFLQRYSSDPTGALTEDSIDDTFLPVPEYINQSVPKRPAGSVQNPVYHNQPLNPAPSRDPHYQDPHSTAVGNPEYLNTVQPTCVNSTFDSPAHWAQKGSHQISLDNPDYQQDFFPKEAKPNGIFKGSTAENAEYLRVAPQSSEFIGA

[8] = target: Follistatin-related protein 3 (Homo sapiens) (UniProt O95633); assay: compounds binding follistatin-related protein 3 – biochemical, small-molecule microarray, 635 nm fluorescence, primary screen (AID 1105); conditions: FSTL3 binding, higher = more signal;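 also: score merges emission near 667 nm and signal to noise per printed spot across three slides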
Chain of Follistatin-related protein 3 (Homo sapiens) (O95633 whole entry, looked up): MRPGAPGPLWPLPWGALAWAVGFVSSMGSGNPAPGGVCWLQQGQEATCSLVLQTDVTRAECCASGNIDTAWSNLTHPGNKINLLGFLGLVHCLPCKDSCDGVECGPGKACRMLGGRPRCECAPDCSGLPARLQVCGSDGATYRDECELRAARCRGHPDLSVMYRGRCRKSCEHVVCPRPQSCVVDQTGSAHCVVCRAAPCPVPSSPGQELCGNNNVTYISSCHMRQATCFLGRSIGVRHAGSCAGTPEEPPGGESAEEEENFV

[9] = target: Dickkopf-related protein 1 (Homo sapiens) (UniProt O94907); assay: small molecules binding DKK1 protein – biochemical, small-molecule microarray, 635 nm fluorescence scan, primary screen (AID 1106); conditions: higher = more signal;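 also: score merges emission near 667 nm with signal to noise over three replicate slides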
Chain of Dickkopf-related protein 1 (Homo sapiens) (O94907 whole entry, looked up): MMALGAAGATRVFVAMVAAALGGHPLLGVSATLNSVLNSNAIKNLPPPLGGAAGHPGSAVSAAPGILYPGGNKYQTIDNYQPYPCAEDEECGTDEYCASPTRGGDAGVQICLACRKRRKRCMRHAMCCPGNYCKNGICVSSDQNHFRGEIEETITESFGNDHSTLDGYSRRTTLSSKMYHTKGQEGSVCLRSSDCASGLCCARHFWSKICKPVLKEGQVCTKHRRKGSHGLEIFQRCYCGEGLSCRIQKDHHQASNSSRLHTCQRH

[10] = tested on: Inhibin beta A chain (activin A); assay: small molecules binding activin A – biochemical, small-molecule microarray, 635 nm fluorescence scan, primary screen (AID 1107); conditions: INHBA, higher = more signal;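 also: mouse activin A protein probed at 4.33 µg/mL on printed slides; score merges bound-protein fluorescence near 667 nm with spot signal-to-noise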
[11] = tested on: Human papillomavirus type 1a protein E7 (residues 44-93); assay: small molecules binding HPV E7 44-93 – biochemical, small-molecule microarray, residues 44-93, 635 nm fluorescence, primary screen (AID 1108); conditions: fluorescence 635 nm, higher = more signal;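 also: E7 fragment applied at 1 µg/mL in TBST for 1 h at 4 C; score combines spot fluorescence with its signal to noise ratio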
[12] = hepatitis C replication reporter changes, two-sided – Huh7 cells, luciferase reporter, HCV replication inhibitor project, primary screen (AID 1109); conditions: Huh7 HCV replicon luciferase reporter, 48 h; higher = more signal;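 also: huh7 hepatoma cells harbouring a luciferase neomycin HCV replicon reporter; luciferase luminescence as measure of HCV replicon replication; test concentration not given here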
[13] = target: Left-right determination factor 2 (Homo sapiens) (UniProt O00292); assay: small molecules binding LEFTY2 protein – biochemical, small-molecule microarray, 635 nm fluorescence scan, primary screen (AID 1110); conditions: higher = more signal
Chain of Left-right determination factor 2 (Homo sapiens) (O00292 whole entry, looked up): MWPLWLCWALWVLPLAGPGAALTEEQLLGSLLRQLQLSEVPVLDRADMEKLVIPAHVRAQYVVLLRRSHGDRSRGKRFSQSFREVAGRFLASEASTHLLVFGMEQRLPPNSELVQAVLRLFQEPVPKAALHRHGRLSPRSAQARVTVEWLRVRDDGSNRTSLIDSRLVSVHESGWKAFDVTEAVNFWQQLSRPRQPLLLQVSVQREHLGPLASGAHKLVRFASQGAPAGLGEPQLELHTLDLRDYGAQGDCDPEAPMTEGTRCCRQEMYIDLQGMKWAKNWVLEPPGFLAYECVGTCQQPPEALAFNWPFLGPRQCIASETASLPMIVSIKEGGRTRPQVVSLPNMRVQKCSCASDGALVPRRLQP

[14] = target: Calmodulin-1 (Homo sapiens) (UniProt P0DP23); assay: small molecules binding calmodulin-1 with EGTA – biochemical, small-molecule microarray, Cy5-labelled CALM1, profiling panel (AID 1111); conditions: Cy5-CALM1 binding fluorescence, higher = more signal;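 also: labelled calmodulin applied in Tris saline Tween buffer holding calcium plus EGTA and DTT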
[15] = target: Calmodulin-1 (Homo sapiens) (UniProt P0DP23); assay: small molecules binding Ca-loaded calmodulin-1 – biochemical, small-molecule microarray, Cy5-labelled CALM1, plus calcium, artefact control for SMM control-protein annotation, profiling panel (AID 1112); conditions: Cy5-CALM1 binding fluorescence, higher = more signal;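 also: score merges spot fluorescence with signal to noise from triplicate slides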
[16] = probe aWnt5a binding to arrayed compounds – biochemical, biotinylated probe, 635/667 nm fluorescence, primary screen (AID 1113); conditions: small-molecule microarray, higher = more signal;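 also: score merges 667 nm fluorescence intensity with signal-to-noise per printed feature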
[17] = probe aShh binding to arrayed compounds – biochemical, biotinylated probe, 635/667 nm fluorescence, primary screen (AID 1114); conditions: small-molecule microarray, higher = more signal;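 also: probe is biotin-labelled aShh protein from a stem cell growth factor screen; measures binding of labelled protein to compounds printed on the slide; score merges feature fluorescence at 667 nm with signal-to-noise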
[18] = probe aNog binding to arrayed compounds – biochemical, biotinylated probe, 635/667 nm fluorescence, primary screen (AID 1115); conditions: small-molecule microarray, higher = more signal;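 also: probe is biotinylated aNog protein used at 0.15 µg/mL for 1 h at 4 C; z-score combines 667 nm fluorescence of each spot with its signal to noise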
[19] = target: Torsin-1A-interacting protein 1 (Homo sapiens) (UniProt Q5JTV8); assay: compound microarray binding of lysate hLAP1 – cell lysate, small-molecule microarray, COS7 lysate, 635/667 nm fluorescence, primary screen (AID 1116); conditions: 635 nm fluorescence, higher = more signal
Chain of Torsin-1A-interacting protein 1 (Homo sapiens) (Q5JTV8 whole entry, looked up): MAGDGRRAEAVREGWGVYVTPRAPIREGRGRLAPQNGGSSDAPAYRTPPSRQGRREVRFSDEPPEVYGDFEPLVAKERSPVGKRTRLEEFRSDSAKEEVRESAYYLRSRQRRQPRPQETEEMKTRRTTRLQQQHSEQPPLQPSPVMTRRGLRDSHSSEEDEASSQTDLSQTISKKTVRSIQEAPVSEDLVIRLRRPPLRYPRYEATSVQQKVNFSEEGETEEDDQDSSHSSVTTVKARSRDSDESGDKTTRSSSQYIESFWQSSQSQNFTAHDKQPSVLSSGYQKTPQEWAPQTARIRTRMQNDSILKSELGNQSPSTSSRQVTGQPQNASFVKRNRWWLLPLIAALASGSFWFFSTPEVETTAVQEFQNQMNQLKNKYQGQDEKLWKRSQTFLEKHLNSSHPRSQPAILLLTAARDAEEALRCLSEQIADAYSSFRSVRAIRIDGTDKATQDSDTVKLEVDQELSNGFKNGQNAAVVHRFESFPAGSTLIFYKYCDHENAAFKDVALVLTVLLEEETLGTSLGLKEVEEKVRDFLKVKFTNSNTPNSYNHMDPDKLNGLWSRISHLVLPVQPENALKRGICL

[20] = target: Alpha-bungarotoxin (Bungarus multicinctus) (UniProt P60615); assay: compounds binding labelled alpha-BTX control protein – biochemical, small-molecule microarray, Alexa647 label, 635/667 nm fluorescence, artefact control for SMM control protein annotation, profiling panel (AID 1117); conditions: alpha-BTX-A647 binding fluorescence, higher = more signal
Chain of Alpha-bungarotoxin (Bungarus multicinctus) (P60615 whole entry, looked up): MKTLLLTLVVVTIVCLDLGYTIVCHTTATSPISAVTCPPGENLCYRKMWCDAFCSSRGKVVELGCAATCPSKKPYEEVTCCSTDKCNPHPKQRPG

| SMILES | composite z-score [1] | composite z-score [2] | composite z-score [3] | z-score [4] | composite z-score [5] | composite z-score [6] | composite z-score [7] | composite z-score [8] | composite z-score [9] | composite z-score [10] | composite z-score [11] | z-score [12] | composite z-score [13] | composite z-score [14] | composite z-score [15] | composite z-score [16] | composite z-score [17] | composite z-score [18] | composite z-score [19] | composite z-score [20] |
| --- | --- | --- | --- | --- | --- | --- | --- | --- | --- | --- | --- | --- | --- | --- | --- | --- | --- | --- | --- | --- |
| O=C1O[C@H](c2ccccc2)[C@H](c2ccccc2)N2[C@H]1[C@@H](C(=O)Nc1nc3ccccc3s1)[C@]1(C(=O)Nc3ccc(C#CC4=CCCCC4)cc31)[C@H]2c1ccc(OCCO)cc1 | 0.956 | -0.004 | 0.54 | -0.718 (inactive) | 1 | 1.3 | 0.202 | 0.891 | 0.779 | 0.881 | 0.945 | -1.91 | 0.56 | 1.36 | 0.536 | -0.176 | -0.188 | 1.37 | -0.513 | 2.12 |
| C=CCC(OC(C)=O)[C@@H]1[C@@H](N(Cc2ccc(-c3ccccc3)cc2)C(=O)c2ccc(C)cc2)c2cc(OCCCO)ccc2N1C(=O)c1ccc2ccccc2n1 (stereo not given in full) | -0.124 | -0.053 | 0.529 | -1.84 (inactive) | -0.0241 | -0.609 | -0.236 | -0.374 | -0.144 | 1.39 | -0.6 | -0.41 | 0.755 | -0.248 | 0.24 | -0.14 | -0.181 | 0.496 | 0.234 | -0.0983 |
| Cc1c(NC(=O)/C(C#N)=C/C=C/c2ccccc2)c(=O)n(-c2ccccc2)n1C | 0.504 | -0.0814 | -0.366 | 0.777 (inactive) | -0.0134 | 0.234 | 0.513 | 0.573 | 0.425 | 0.772 | -0.353 | -0.683 | 0.277 | 0.193 | -0.0357 | -0.145 | -0.416 | -0.49 | -0.296 | 0.754 |
| C=CCNC(=O)[C@H]1[C@@H]2C(=O)O[C@@H](c3ccccc3)[C@@H](c3ccccc3)N2[C@@H](c2ccc(O)cc2)[C@]12C(=O)Nc1ccc(C#Cc3ccc(OC)cc3)cc12 | 1.53 | 0.257 | 0.536 | 0.338 (inactive) | 0.782 | 1.23 | 0.728 | 1.21 | 0.94 | -0.13 | 0.758 | -2.06 | 0.884 | 0.664 | -0.367 | -0.219 | 0.278 | 0.409 | 1.31 | 0.196 |
| CCCCCCCCCCC(O)C1C=CC2C(=O)N(c3ccccc3)C(=O)C2N1Nc1ccc([N+](=O)[O-])cc1 (stereo not given) | 1.34 | -0.101 | 0.584 | 0.823 (inactive) | 0.668 | 1.29 | 0.352 | 1.01 | 0.0052 | 0.559 | 1.41 | -2.47 | -0.193 | 1.01 | 0.496 | -0.0263 | -0.0146 | 1.1 | -0.105 | 1 |
| C=CCC(OC(C)=O)[C@@H]1[C@@H](N(Cc2ccc(-c3cccc(C(F)(F)F)c3)o2)C(=O)Cc2ccc(OC)cc2)c2cc(OCCCO)ccc2N1C(=O)Cc1ccc(OC)cc1 (stereo not given in full) | 0.294 | -0.22 | 0.373 | -1.94 (inactive) | -0.593 | -1.7 | -0.719 | -0.391 | -0.227 | 0.925 | -0.641 | -1.46 | -0.606 | -0.503 | -1.26 | -0.203 | -0.0035 | -0.196 | -0.347 | -0.132 |
| O=C1O[C@H](c2ccccc2)[C@H](c2ccccc2)N2[C@H]1[C@@H](C(=O)NC[C@H](O)c1ccccc1)[C@]1(C(=O)Nc3ccc(C#CC4(O)CCCCCC4)cc31)[C@H]2c1ccccc1OCCO | 1.51 | -0.26 | -0.313 | -1.11 (inactive) | 1.17 | 1.16 | -0.028 | 0.948 | 0.178 | 0.048 | 1.36 | -3.12 | -0.0569 | 0.9 | 0.26 | -0.145 | 0.147 | 0.52 | 0.791 | 0.837 |
| CCN(CC)c1ccc(N2CC=CC34O[C@@H]5C=CCOC(=O)[C@@H]5[C@H]3C(=O)N(CCCCCO)[C@@H]4C2=O)cc1 (stereo not given in full) | 1.85 | -0.0647 | 0.682 | 0.223 (inactive) | 0.126 | -0.453 | -1.53 | -1.22 | -0.413 | 1.1 | 0.221 | -0.323 | -0.938 | -0.385 | -0.0559 | 0.195 | 0.147 | 0.277 | 0.975 | -1.28 |
| COCCOC(=O)N1C(=O)[C@@]2(c3cc(C#CC4=CCCCC4)ccc31)[C@H](c1ccc(OCCO)cc1)N1[C@H](c3ccccc3)[C@H](c3ccccc3)OC(=O)[C@H]1[C@@H]2C(=O)Nc1nc2ccccc2s1 | 0.581 | 0.0643 | 0.153 | -0.831 (inactive) | 1.08 | 1.29 | 0.287 | 1.12 | 0.521 | 0.462 | 1.23 | -1.87 | 0.172 | 1.57 | -0.386 | -0.001 | 0.275 | -0.45 | 0.993 | 0.656 |
| COC(=O)c1nc2oc1CC[C@@H](CO)NC(=O)N(C)Cc1cn(nn1)C[C@H](Cc1ccccc1)NC2=O | 0.68 | -0.268 | 0.269 | -0.275 (inactive) | 0.133 | -0.587 | -0.647 | -0.221 | -0.4 | 0.697 | -0.205 | 1.34 | -1.11 | -0.423 | 0.376 | -0.129 | 0.0639 | 0.582 | 0.481 | 0.981 |
| COc1ccc([Si](C)(C)[C@H]2[C@H](CC(=O)N3CCC[C@H]3CO)O[C@@]3(C(=O)N(Cc4cccc(N5CCC5=O)c4)c4ccccc43)[C@@H]2C)cc1 | 1.11 | -0.0732 | -0.222 | 0.566 (inactive) | 1.4 | 1.27 | 0.993 | 1.45 | 0.672 | 0.728 | 1.41 | -2.36 | 0.992 | -0.105 | -0.363 | -0.0203 | 0.265 | 0.572 | 0.901 | 0.872 |
